In PubChem BioAssay (Tox21):
Inconclusive results are not listed. Active and inactive are the calls of the source. Unless noted, the call rests on the fitted dose curve; in most records, active means well fitted curve in the direction sought with a large enough effect in the repeat runs; inconclusive means weak or mixed curves; inactive means no such curve, though single readings can be large; an effect the other way counts as inactive or inconclusive.

How the values were obtained:
[1] = qHTS assay to identify aromatase inhibitors - cell viability counter screen (AID 743084);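 further: cells stimulated with testosterone during compound exposure; nearly all actives have a fitted effect of over 55% in size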
[2] = biological target: Aryl hydrocarbon receptor (Homo sapiens) (UniProt P35869); assay: qHTS assay to identify small molecule that activate the aryl hydrocarbon receptor (AhR) signaling pathway (AID 743085);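 further: HG2L7.5c1 human HepG2 liver cells with stably integrated DRE-driven firefly reporter; series mostly up to about 70 µM; nearly all actives have a fitted effect of over 15% in size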
Sequence of Aryl hydrocarbon receptor (Homo sapiens) (P35869 whole entry, looked up): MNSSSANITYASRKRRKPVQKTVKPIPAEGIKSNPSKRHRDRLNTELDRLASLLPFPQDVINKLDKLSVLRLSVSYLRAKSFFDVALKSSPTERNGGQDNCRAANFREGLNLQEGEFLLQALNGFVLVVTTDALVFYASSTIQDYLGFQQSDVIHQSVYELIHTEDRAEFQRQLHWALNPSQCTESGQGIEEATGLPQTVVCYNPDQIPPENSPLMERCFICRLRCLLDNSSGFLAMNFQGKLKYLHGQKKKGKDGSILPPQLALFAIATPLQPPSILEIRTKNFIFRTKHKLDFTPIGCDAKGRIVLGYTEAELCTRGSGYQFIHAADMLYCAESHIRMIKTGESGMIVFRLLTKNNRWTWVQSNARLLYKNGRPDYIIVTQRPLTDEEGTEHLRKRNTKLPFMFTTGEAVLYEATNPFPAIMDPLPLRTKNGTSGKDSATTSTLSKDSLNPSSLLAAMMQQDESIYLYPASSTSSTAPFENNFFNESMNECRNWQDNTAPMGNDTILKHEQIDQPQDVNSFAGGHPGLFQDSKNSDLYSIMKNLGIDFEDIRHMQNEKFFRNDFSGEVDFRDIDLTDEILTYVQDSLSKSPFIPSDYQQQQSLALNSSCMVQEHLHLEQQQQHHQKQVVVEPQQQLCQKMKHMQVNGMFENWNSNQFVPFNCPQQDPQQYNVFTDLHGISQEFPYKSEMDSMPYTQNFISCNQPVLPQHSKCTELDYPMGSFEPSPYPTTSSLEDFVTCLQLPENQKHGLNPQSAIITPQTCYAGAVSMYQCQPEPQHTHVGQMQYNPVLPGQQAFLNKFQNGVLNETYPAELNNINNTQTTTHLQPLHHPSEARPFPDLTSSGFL
In short: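 A multiplexed format paired cell viability (CellTiter-Fluor fluorescence) with AhR-dependent luciferase output (ONE-Glo luminescence) in the same wells of HepG2 DRE-luc cells after 24 h compound exposure at 37C.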

[3] = qHTS assay to identify small molecule that activate the aryl hydrocarbon receptor (AhR) signaling pathway - cell viability counter screen (AID 743086);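 further: HepG2 liver cells carrying the AhR DRE luciferase reporter; series mostly up to about 70 µM; nearly all actives have a fitted effect of over 45% in size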
In short: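 Cytotoxicity counter screen: CellTiter-Fluor signal (30 min, 37 C) in 4000 HepG2 cells/well carrying the DRE-luciferase reporter, following 24 h compound exposure at 37 C.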

[4] = biological target: Peroxisome proliferator-activated receptor gamma (Homo sapiens) (UniProt P37231); assay: qHTS assay to identify small molecule agonists of the peroxisome proliferator-activated receptor gamma (PPARg) signaling pathway (AID 743094; active means well fitted activation curve with a large enough effect in the signal ratio in the repeat runs, not every such curve was filed as active; the % refers to the signal ratio)
Sequence of Peroxisome proliferator-activated receptor gamma (Homo sapiens) (P37231 whole entry, looked up): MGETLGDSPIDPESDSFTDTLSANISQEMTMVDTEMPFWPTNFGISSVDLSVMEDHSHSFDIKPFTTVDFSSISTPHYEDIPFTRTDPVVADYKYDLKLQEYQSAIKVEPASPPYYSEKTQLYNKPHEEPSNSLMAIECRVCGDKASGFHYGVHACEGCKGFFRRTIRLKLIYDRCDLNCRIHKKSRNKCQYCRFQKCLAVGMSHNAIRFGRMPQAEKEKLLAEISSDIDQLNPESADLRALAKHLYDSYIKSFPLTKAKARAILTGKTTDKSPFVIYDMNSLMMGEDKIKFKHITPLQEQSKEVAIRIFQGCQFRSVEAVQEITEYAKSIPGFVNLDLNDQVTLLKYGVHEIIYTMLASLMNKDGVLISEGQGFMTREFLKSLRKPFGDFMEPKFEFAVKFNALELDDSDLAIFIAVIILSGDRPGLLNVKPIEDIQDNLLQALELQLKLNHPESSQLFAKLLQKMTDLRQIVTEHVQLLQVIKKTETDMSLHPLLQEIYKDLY
In short: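 Reporter activation was scored by fluorescence of cleaved LiveBLAzer B/G substrate (1 h, room temperature) in PPARg-bla HEK293H cells previously treated 17 h at 37C with DMSO-dissolved compounds.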

[5] = biological target: Peroxisome proliferator-activated receptor gamma (Homo sapiens) (UniProt P37231); assay: qHTS assay to identify small molecule antagonists of the peroxisome proliferator-activated receptor gamma (PPARg) signaling pathway (AID 743191; calls by dose curve; further: series mostly up to about 63 µM; nearly all actives have a fitted effect of over 30% in size)
In short: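 Beta-lactamase reporter under UAS control in HEK293H PPARg-bla cells; compound treatment 17 h at 37C. Read-out: fluorescence intensity after 1 h room-temperature incubation with LiveBLAzer B/G FRET substrate.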

[6] = qHTS assay to identify small molecule antagonists of the peroxisome proliferator-activated receptor gamma (PPARg) signaling pathway - cell viability counter screen (AID 743194); further: nearly all actives have a fitted effect of over 55% in size
In short: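 Viability was measured as CellTiter-Glo luminescence in GeneBLAzer PPARg UAS-bla HEK293H cells. These cells had been exposed 17 h at 37 C to compounds together with rosiglitazone at 50 nM final, with the beta-lactamase readout taken in the same wells.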

[7] = qHTS assay for small molecule agonists of the antioxidant response element (ARE) signaling pathway (AID 743202; active means well fitted activation curve with a large enough effect in the signal ratio in the repeat runs, not every such curve was filed as active; the % refers to the signal ratio)
In short: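 Beta-lactamase reporter activity, read as fluorescence intensity, reflects ARE/Nrf2 pathway induction in HepG2 cells after 16 h compound exposure at 37 C; substrate loading was 2 h at room temperature.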

[8] = qHTS assay for small molecule agonists of the antioxidant response element (ARE) signaling pathway - cell viability counter screen (AID 743203; calls by dose curve; further: nearly all actives have a fitted effect of over 55% in size)
In short: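 Viability counter screen: stably transfected ARE-bla HepG2 line, 16 hrs compound exposure at 37C/5% CO2, ATP-based CellTiter-Glo luminescence measured in the reporter wells.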

[9] = qHTS assay for small molecule activators of the heat shock response signaling pathway - cell viability counter screen (AID 743209); further: nearly all actives have a fitted effect of over 50% in size
In short: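 Viability of HSE-bla HeLa cells is measured with CellTiter-Glo in the wells already used for the reporter read. Compound exposure lasts 5 h at 37 C, and luminescence is read after 30 min at room temperature.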

[10] = qHTS assay for small molecule activators of the heat shock response signaling pathway (AID 743210; active means well fitted activation curve with a large enough effect in the signal ratio in the repeat runs, with a control signal flat, not every such curve was filed as active; the % refers to the signal ratio;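 further: HeLa cells with beta-lactamase reporter driven by heat shock elements; series mostly up to about 63 µM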)
In short: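 Fluorescence from a cleaved B/G FRET substrate (2.5 h, room temp) reports HSE-driven beta-lactamase in HeLa cells treated 5 h at 37 C with DMSO-dissolved compounds.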

[11] = qHTS assay to identify small molecule agonists of the peroxisome proliferator-activated receptor delta (PPARd) signaling pathway - cell viability counter screen (AID 743211); further: nearly all actives have a fitted effect of over 55% in size
In short: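 Tox21 library compounds, delivered in DMSO, were incubated 17 h with PPARd-bla HEK293H cells; cytotoxicity was taken from CellTiter-Glo luminescence read 30 min after reagent addition.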

[12] = biological target: Peroxisome proliferator-activated receptor delta (Homo sapiens) (UniProt Q03181); assay: qHTS assay to identify small molecule agonists of the peroxisome proliferator-activated receptor delta (PPARd) signaling pathway (AID 743212; calls by dose curve;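 further: HEK293H cells with PPARd UAS beta-lactamase reporter GeneBLAzer system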)
Sequence of Peroxisome proliferator-activated receptor delta (Homo sapiens) (Q03181 whole entry, looked up): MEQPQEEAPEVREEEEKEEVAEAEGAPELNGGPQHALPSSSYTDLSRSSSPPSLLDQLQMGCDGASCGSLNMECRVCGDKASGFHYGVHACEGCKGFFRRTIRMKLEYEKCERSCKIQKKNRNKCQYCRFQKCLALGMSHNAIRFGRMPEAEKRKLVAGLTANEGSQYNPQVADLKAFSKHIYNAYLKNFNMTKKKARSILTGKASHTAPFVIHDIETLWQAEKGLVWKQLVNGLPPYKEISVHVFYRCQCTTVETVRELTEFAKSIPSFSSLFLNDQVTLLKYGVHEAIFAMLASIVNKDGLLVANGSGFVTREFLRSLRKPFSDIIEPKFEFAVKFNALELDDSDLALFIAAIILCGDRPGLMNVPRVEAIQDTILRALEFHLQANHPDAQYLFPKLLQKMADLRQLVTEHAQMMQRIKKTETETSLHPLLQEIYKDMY
In short: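 Steps: seed PPARd-bla HEK293H cells; incubate 5 h, 37 C, 5% CO2; add compounds in DMSO; incubate, 37 C; add LiveBLAzer B/G FRET substrate; hold 2 h at room temperature; measure fluorescence.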

[13] = qHTS assay to identify small molecule antagonists of the peroxisome proliferator-activated receptor delta (PPARd) signaling pathway - cell viability counter screen (AID 743213); further: nearly all actives have a fitted effect of over 50% in size
In short: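 In this counter screen, HEK293H cells carrying a UAS-beta-lactamase reporter are co-treated with test compounds and 300 nM L165041 (final) for 17 h at 37 C; cell viability is quantified by CellTiter-Glo luminescence.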

[14] = qHTS assay to identify small molecule agonists of the farnesoid-X-receptor (FXR) signaling pathway - cell viability counter screen (AID 743218); further: nearly all actives have a fitted effect of over 45% in size
In short: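 Viability of FXR-bla HEK 293T cells is measured by ATP-based CellTiter-Glo luminescence following 16 h compound treatment at 37 C and a prior 2 h room-temperature beta-lactamase substrate step.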

[15] = qHTS assay to identify small molecule antagonists of the farnesoid-X-receptor (FXR) signaling pathway - cell viability counter screen (AID 743221; active means well fitted cell-killing curve with a large enough effect in the repeat runs, not every such curve was filed as active; further: nearly all actives have a fitted effect of over 50% in size)
In short: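 Cytotoxicity is taken from ATP luminescence (CellTiter-Glo, 30 min, room temperature) in FXR-bla HEK 293T cells previously incubated 16 h at 37 C with compound and chenodeoxycholic acid at 50 uM final.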

[16] = biological target: Vitamin D3 receptor (Homo sapiens) (UniProt P11473); assay: qHTS assay to identify small molecule agonists of the vitamin D receptor (VDR) signaling pathway (AID 743222; calls by dose curve)
Sequence of Vitamin D3 receptor (Homo sapiens) (P11473 whole entry, looked up): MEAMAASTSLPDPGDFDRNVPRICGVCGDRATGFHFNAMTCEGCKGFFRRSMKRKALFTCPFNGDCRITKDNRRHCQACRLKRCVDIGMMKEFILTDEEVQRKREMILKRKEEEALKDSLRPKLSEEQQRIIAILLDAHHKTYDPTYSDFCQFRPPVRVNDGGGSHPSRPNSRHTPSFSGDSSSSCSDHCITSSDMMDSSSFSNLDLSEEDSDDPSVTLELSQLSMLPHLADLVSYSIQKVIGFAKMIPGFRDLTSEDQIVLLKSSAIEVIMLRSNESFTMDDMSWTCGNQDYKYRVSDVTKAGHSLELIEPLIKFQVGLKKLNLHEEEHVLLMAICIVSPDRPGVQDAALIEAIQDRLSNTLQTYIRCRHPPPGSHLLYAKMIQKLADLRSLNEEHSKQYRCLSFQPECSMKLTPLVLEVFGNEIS
In short: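 Fluorescence from cleaved LiveBLAzer B/G FRET substrate served as readout. VDR-bla cells had been treated 16 h at 37C with test compounds in DMSO, following a 4 h settling period, and substrate was loaded for 2 h at RT.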

[17] = biological target: Peroxisome proliferator-activated receptor delta (Homo sapiens) (UniProt Q03181); assay: qHTS assay to identify small molecule antagonists of the peroxisome proliferator-activated receptor delta (PPARd) signaling pathway (AID 743215; active means well fitted inhibition curve with a large enough effect in the signal ratio in the repeat runs, not every such curve was filed as active; the % refers to the signal ratio;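 further: cells stimulated with agonist L165041 at 300 nM final during compound exposure; series mostly up to about 62 µM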)
In short: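 Plated HEK293H PPARd-bla cells rested 5 h at 37 C and 5% CO2. Compound, then agonist L165041 at 300 nM final, was added; 17 h at 37 C followed. Substrate loading, 2 h room temperature, fluorescence measured.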

[18] = biological target: Vitamin D3 receptor (Homo sapiens) (UniProt P11473); assay: qHTS assay to identify small molecule antagonists of the vitamin D receptor (VDR) signaling pathway (AID 743223; active means well fitted inhibition curve with a large enough effect in the signal ratio in the repeat runs, not every such curve was filed as active; the % refers to the signal ratio)
In short: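 Quantitative HTS in VDR-bla reporter cells stimulated with 1alpha,25-dihydroxyvitamin D3, 3 nM final. Compound exposure 16 h, 37C, 5% CO2. Read-out: beta-lactamase FRET substrate fluorescence, 2 h RT.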

[19] = biological target: Bile acid receptor (Homo sapiens) (UniProt Q96RI1); assay: qHTS assay to identify small molecule antagonists of the farnesoid-X-receptor (FXR) signaling pathway (AID 743217; active means well fitted inhibition curve with a large enough effect in the signal ratio in the repeat runs, not every such curve was filed as active; the % refers to the signal ratio)
Sequence of Bile acid receptor (Homo sapiens) (Q96RI1 whole entry, looked up): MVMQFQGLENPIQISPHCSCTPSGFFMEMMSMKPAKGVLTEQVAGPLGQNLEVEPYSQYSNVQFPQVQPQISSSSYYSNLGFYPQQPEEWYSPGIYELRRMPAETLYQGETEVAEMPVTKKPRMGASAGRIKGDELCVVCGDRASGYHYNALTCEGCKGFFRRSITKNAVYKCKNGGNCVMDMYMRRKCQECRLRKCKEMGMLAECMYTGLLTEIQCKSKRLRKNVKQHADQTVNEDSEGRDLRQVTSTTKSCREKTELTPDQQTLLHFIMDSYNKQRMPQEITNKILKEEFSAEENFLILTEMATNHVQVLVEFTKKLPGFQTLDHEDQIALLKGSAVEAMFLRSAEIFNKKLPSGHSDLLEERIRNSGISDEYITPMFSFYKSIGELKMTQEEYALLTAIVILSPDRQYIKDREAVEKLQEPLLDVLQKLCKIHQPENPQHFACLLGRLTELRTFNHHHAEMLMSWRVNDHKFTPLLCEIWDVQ
In short: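 Screen of the Tox21 10K library in quantitative HTS format using FXR-UAS-bla HEK 293T reporter cells. Agonist chenodeoxycholic acid, 50 uM final, added with compounds; 16 h incubation at 37 °C; beta-lactamase FRET fluorescence measured.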

[20] = biological target: Bile acid receptor (Homo sapiens) (UniProt Q96RI1); assay: qHTS assay to identify small molecule agonists of the farnesoid-X-receptor (FXR) signaling pathway (AID 743220; active means well fitted activation curve with a large enough effect in the signal ratio in the repeat runs, not every such curve was filed as active; the % refers to the signal ratio)
In short: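 FXR-UAS-bla HEK 293T cells carrying a UAS-driven beta-lactamase reporter were plated for 5 h at 37C/5% CO2, then exposed to DMSO-dissolved Tox21 10K compounds for 16 h at 37C. A LiveBLAzer B/G FRET substrate was loaded for 2 h at room temperature before fluorescence reading.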

Measured: Potency

FC1(F)C(F)(F)C(F)(F)C2(F)C(F)(C1(F)F)C(F)(F)C(F)(F)C1(F)C(F)(F)C(F)(F)C(F)(F)C(F)(F)C12F (stereo not drawn)
inactive: [1] | [2] | [3] | [4] | [5] | [6] | [7] | [8] | [9] | [10] | [11] | [12] | [13] | [14] | [15] | [16]

COC(=O)c1cc(Cl)ccc1[N+](=O)[O-]
inactive: [1] | [2] | [3] | [4] | [5] | [6] | [7] | [8] | [9] | [10] | [11] | [12] | [13] | [17] | [14] | [15] | [16] | [18]

COC(=O)C(C)(C)C
inactive: [1] | [2] | [3] | [4] | [5] | [6] | [7] | [8] | [9] | [10] | [11] | [13] | [19] | [14] | [20] | [15] | [16] | [18]

OCCCO
inactive: [1] | [2] | [3] | [4] | [5] | [6] | [7] | [8] | [9] | [10] | [11] | [12] | [13] | [17] | [14] | [16] | [18]

CCCC(=O)OCc1ccccc1
inactive: [1] | [2] | [3] | [4] | [5] | [6] | [7] | [8] | [9] | [10] | [11] | [12] | [13] | [17] | [19] | [14] | [20] | [15] | [16]

C[Si](C)(C)O[Si](C)(C)O[Si](C)(C)C
inactive: [1] | [2] | [3] | [4] | [5] | [6] | [7] | [8] | [9] | [10] | [11] | [12] | [13] | [17] | [14] | [15] | [16] | [18]

CC1(C)C(=O)NC(=O)N1CO
inactive: [1] | [2] | [3] | [4] | [5] | [6] | [7] | [8] | [9] | [10] | [11] | [12] | [13] | [17] | [15] | [16] | [18]
